# Measured values as given in PubChem BioAssay.
# Where “and” joins values, the source holds several entries; their conditions need not be identical. Equal entries are not always repeated. Some structures have more than one record in an assay (separate samples or runs), and their calls can disagree. Calls of active or inactive are those of the source.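 The calls were made as follows: active = compounds whose cell count with miR-34 switched on is under 0.7 times the count with it off; inactive = the rest.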
# Assay: viability loss with induced miR-34 in A549 – imaging, A549 dox-inducible miR-34, nuclei and caspase counts, primary screen (AID 1347080); also: test concentration not given here
# Settings: A549 miR-34 inducible, Hoechst nuclei count, 48 h; stronger effect = lower value; cell number ratio, induced over uninduced
row,Compound,fold change
1,Nc1ncn([C@@H]2O[C@H](CO)[C@@H](O)[C@H]2O)c(=O)n1,0.885 (inactive) and 0.737 (inactive) and 0.556 (active)
2,CCCCCCNC(=O)n1cc(F)c(=O)[nH]c1=O,1.09 (inactive) and 1.08 (inactive)
3,COC1=CC(=O)C[C@@H](C)[C@]12Oc1c(Cl)c(OC)cc(OC)c1C2=O,1.07 (inactive) and 0.956 (inactive) and 0.943 (inactive)
4,Cc1ncc([N+](=O)[O-])n1CC(C)O (centres undefined),0.961 (inactive) and 0.91 (inactive)
5,N[C@@H](C(=O)N[C@@H]1C(=O)N2C(C(=O)O)=C(Cl)CS[C@H]12)c1ccccc1,0.883 (inactive) and 0.884 (inactive)
6,CO[C@@]1(NC(=O)Cc2cccs2)C(=O)N2C(C(=O)O)=C(COC(N)=O)CS[C@@H]21,1.01 (inactive) and 0.868 (inactive) and 0.891 (inactive)
7,CN(C)CCOC(c1ccc(Cl)cc1)c1ccccn1 (centres undefined),0.98 (inactive) and 0.859 (inactive) and 0.928 (inactive)
8,Cc1onc(-c2c(Cl)cccc2Cl)c1C(=O)N[C@@H]1C(=O)N2[C@@H]1SC(C)(C)[C@@H]2C(=O)O,0.978 (inactive) and 0.899 (inactive) and 0.89 (inactive)
9,NS(=O)(=O)c1cc(C2(O)NC(=O)c3ccccc32)ccc1Cl (centres undefined),0.98 (inactive) and 0.828 (inactive) and 0.88 (inactive)
10,CN(C)CCc1c[nH]c2ccc(C[C@H]3COC(=O)N3)cc12,0.877 (inactive)
11,O=S(=O)(O)CCS,0.934 (inactive) and 0.882 (inactive)
12,C/C=C/C(=O)N(CC)c1ccccc1C,0.871 (inactive) and 0.856 (inactive) and 0.894 (inactive)
13,COc1ccc(OC)c(C(O)CNC(=O)CN)c1 (centres undefined),0.924 (inactive) and 0.912 (inactive) and 0.855 (inactive)
14,OC(CCN1CCCC1)(c1ccccc1)C1CCCCC1 (centres undefined),0.976 (inactive) and 0.849 (inactive) and 0.894 (inactive)
15,O=C1C(CCS(=O)c2ccccc2)C(=O)N(c2ccccc2)N1c1ccccc1 (centres undefined),1.01 (inactive) and 1 (inactive) and 0.826 (inactive)
16,CN1CCCC(n2nc(Cc3ccc(Cl)cc3)c3ccccc3c2=O)CC1 (centres undefined),0.849 (inactive) and 0.93 (inactive) and 0.906 (inactive)
17,NCc1ccc(S(N)(=O)=O)cc1,0.973 (inactive) and 0.954 (inactive) and 0.851 (inactive)
18,CC(C)(C)NCC(O)COc1cccc2c1C[C@H](O)[C@H](O)C2 (some centres undefined),0.964 (inactive) and 0.863 (inactive)

# Same assay, conditions: A549 miR-34 inducible, Hoechst nuclei count, 48 h; measured here: relative caspase fold change +Dox/-Dox
row,Compound,fold change
1,Nc1ncn([C@@H]2O[C@H](CO)[C@@H](O)[C@H]2O)c(=O)n1,3.44 and 3.26 and 2.98
2,CCCCCCNC(=O)n1cc(F)c(=O)[nH]c1=O,1.38 and 0.815
3,COC1=CC(=O)C[C@@H](C)[C@]12Oc1c(Cl)c(OC)cc(OC)c1C2=O,2.5 and 0.98 and 2.02
4,Cc1ncc([N+](=O)[O-])n1CC(C)O (centres undefined),1.68 and 0.635 and 1.41
5,N[C@@H](C(=O)N[C@@H]1C(=O)N2C(C(=O)O)=C(Cl)CS[C@H]12)c1ccccc1,1.88 and 4.52
6,CO[C@@]1(NC(=O)Cc2cccs2)C(=O)N2C(C(=O)O)=C(COC(N)=O)CS[C@@H]21,8.44 and 1.64 and 2.66
7,CN(C)CCOC(c1ccc(Cl)cc1)c1ccccn1 (centres undefined),1.31 and 1.4 and 2.86
8,Cc1onc(-c2c(Cl)cccc2Cl)c1C(=O)N[C@@H]1C(=O)N2[C@@H]1SC(C)(C)[C@@H]2C(=O)O,0.333 and 1.39 and 0.886
9,NS(=O)(=O)c1cc(C2(O)NC(=O)c3ccccc32)ccc1Cl (centres undefined),1.92 and 1.71 and 1.64
10,CN(C)CCc1c[nH]c2ccc(C[C@H]3COC(=O)N3)cc12,1.39
11,O=S(=O)(O)CCS,3.36 and 0.596 and 4.13
12,C/C=C/C(=O)N(CC)c1ccccc1C,1.68 and 2.74 and 1.41
13,COc1ccc(OC)c(C(O)CNC(=O)CN)c1 (centres undefined),2.18 and 0.75 and 3.91
14,OC(CCN1CCCC1)(c1ccccc1)C1CCCCC1 (centres undefined),1.12 and 3.13 and 3.87
15,O=C1C(CCS(=O)c2ccccc2)C(=O)N(c2ccccc2)N1c1ccccc1 (centres undefined),1.95 and 1.38 and 4.04
16,CN1CCCC(n2nc(Cc3ccc(Cl)cc3)c3ccccc3c2=O)CC1 (centres undefined),1.32 and 0.694 and 6.18
17,NCc1ccc(S(N)(=O)=O)cc1,2.25 and 1.29 and 0.783
18,CC(C)(C)NCC(O)COc1cccc2c1C[C@H](O)[C@H](O)C2 (some centres undefined),2.62 and 3.63

# Same assay, conditions: A549 miR-34 inducible, Hoechst nuclei count, 48 h; measured here: total cells with miR-34 induction; stronger effect = lower value
row,Compound,cell count
1,Nc1ncn([C@@H]2O[C@H](CO)[C@@H](O)[C@H]2O)c(=O)n1,1630 and 1960 and 3690
2,CCCCCCNC(=O)n1cc(F)c(=O)[nH]c1=O,3390 and 2360
3,COC1=CC(=O)C[C@@H](C)[C@]12Oc1c(Cl)c(OC)cc(OC)c1C2=O,6100 and 6900 and 8710
4,Cc1ncc([N+](=O)[O-])n1CC(C)O (centres undefined),9430 and 9630 and 9650
5,N[C@@H](C(=O)N[C@@H]1C(=O)N2C(C(=O)O)=C(Cl)CS[C@H]12)c1ccccc1,8220 and 11700
6,CO[C@@]1(NC(=O)Cc2cccs2)C(=O)N2C(C(=O)O)=C(COC(N)=O)CS[C@@H]21,10400 and 9040 and 11300
7,CN(C)CCOC(c1ccc(Cl)cc1)c1ccccn1 (centres undefined),9280 and 8230 and 11400
8,Cc1onc(-c2c(Cl)cccc2Cl)c1C(=O)N[C@@H]1C(=O)N2[C@@H]1SC(C)(C)[C@@H]2C(=O)O,10400 and 7750 and 11800
9,NS(=O)(=O)c1cc(C2(O)NC(=O)c3ccccc32)ccc1Cl (centres undefined),11100 and 8640 and 10800
10,CN(C)CCc1c[nH]c2ccc(C[C@H]3COC(=O)N3)cc12,11600
11,O=S(=O)(O)CCS,9790 and 9090 and 11400
12,C/C=C/C(=O)N(CC)c1ccccc1C,8830 and 11400 and 8670
13,COc1ccc(OC)c(C(O)CNC(=O)CN)c1 (centres undefined),9350 and 8590 and 11100
14,OC(CCN1CCCC1)(c1ccccc1)C1CCCCC1 (centres undefined),10200 and 8600 and 10900
15,O=C1C(CCS(=O)c2ccccc2)C(=O)N(c2ccccc2)N1c1ccccc1 (centres undefined),11300 and 8240 and 10300
16,CN1CCCC(n2nc(Cc3ccc(Cl)cc3)c3ccccc3c2=O)CC1 (centres undefined),5140 and 8770 and 9440
17,NCc1ccc(S(N)(=O)=O)cc1,11100 and 8530 and 11400
18,CC(C)(C)NCC(O)COc1cccc2c1C[C@H](O)[C@H](O)C2 (some centres undefined),10500 and 11100
